In PubChem BioAssay (EPA / NIEHS) one finds outcome and AC50 data, which are given here for 38 molecules.

SMILES strings stand for the structures. The source made the active and inactive calls. How the source made its calls: active means hit-call score of the fitted dose curve at least 0.9, where 1 is the maximum; inactive means score below 0.9.

Read-out in the first test: MYC, MYC (gene 4609)
Briefly: LTEA_HepaRG_MYC: Life Technologies and Expression Analysis (LTEA) Assay for MYC using HepaRG (AID 2283518). The conditions noted are these: mRNA level, 48 h; actives raise or lower the signal. Summed up: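 Expression changes were scored by TaqMan qRT-PCR with ACTB, GAPDH and POLR2A normalization. Cultures in serum-free induction medium received duplicate 8-point concentration series, highest 100 uM, for 48 h; DMSO (0.5%) served as baseline.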
For the molecule `CCCCCc1ccc(N)cc1`, the call was inactive.

Consider `CC(O)CC(C)(C)O` (stereo unspecified), for which the call was inactive.

In the case of `O=C1CCC(C2CCCCC2)CC1`, the outcome was inactive.

On to `CC[C@@H]1C[C@H](N(Cc2cc(C(F)(F)F)cc(C(F)(F)F)c2)C(C)=O)c2cc(C(F)(F)F)ccc2N1C(=O)OC(C)C`, for which the outcome was inactive.

On to `O=c1ccc2ccccc2o1`, for which the molecule was classed as inactive.

As for `CC(C)(c1cc(Br)c(O)c(Br)c1)c1cc(Br)c(O)c(Br)c1`, the AC50 was 89.5 µM (active).

For `CO[C@H]1/C=C/O[C@@]2(C)Oc3c(C)c(O)c4c(O)c(c(/C=N/N5CCN(C)CC5)c(O)c4c3C2=O)NC(=O)/C(C)=C\C=C\[C@H](C)[C@H](O)[C@@H](C)[C@@H](O)[C@@H](C)[C@H](OC(C)=O)[C@@H]1C`, the result was inactive.

Take `O=C=NCCCCCCN=C=O`: the molecule was classed as inactive.

As for `O=C(Nc1ccc(Cl)cc1)Nc1ccc(Cl)c(Cl)c1`, the concentration at half-maximal activity (AC50) was 28.6 µM (active).

With `Cc1c2ccccc2c(C)c2c1ccc1ccccc12`, the AC50 was 63.7 µM (active).

As to `Cc1ncc(CO)c(CO)c1O`, the result was inactive.

Consider `COc1cccc([C@H](O)C2CCN(CCc3ccc(F)cc3)CC2)c1OC`, for which the result was inactive.

On to `CCN(Cc1cccnc1)C(=O)c1cccc(Cl)c1[C@]1(C)C(=O)N(Cc2ccc(OC)cc2OC)c2ccc(Cl)cc21`, for which the AC50 was 25.3 µM (active).

Take `Cc1oc2c(NC(=O)c3c(Cl)cccc3Cl)cccc2c1C(C)(C)O`: the AC50 is 50 µM (active).

Regarding `Cc1cccc2ccccc12`, the call was inactive.

As to `CC1=CC(=O)/C(=C(/C)O)C(=O)O1`, the result was inactive.

Consider `Cc1cn([C@H]2C[C@H](N=[N+]=[N-])[C@@H](CO)O2)c(=O)[nH]c1=O`, for which the outcome was inactive.

As for `c1ccc2ccccc2c1`, the result was inactive.

As to `O=c1c(-c2ccc(O)cc2)coc2cc(O)cc(O)c12`, the result was inactive.

Turning to `Cc1ccc2oc(CN(Cc3ccccc3)C(=O)Nc3c(F)cc(F)cc3F)c(-c3ccc(Cl)cc3)c2c1`, the AC50 was 44.2 µM (active).

On to `C[C@]12CC[C@@H]3c4ccc(O)cc4CC[C@H]3[C@@H]1CCC2=O`, for which the molecule was classed as inactive.

For the molecule `COc1cc(C(=O)NC2CCN(C)CC2)ccc1Nc1ncc2c(n1)N(C1CCCC1)CC(F)(F)C(=O)N2C`, the AC50 was 14.7 µM (active).

Turning to `CCCCOC(=O)CC(CC(=O)OCCCC)(OC(C)=O)C(=O)OCCCC`, the call was inactive.

Take `O=C(O)Cc1cc(I)c(Oc2ccc(O)c(I)c2)c(I)c1`: the concentration at half-maximal activity (AC50) is 91.3 µM (active).

Take `CC1(C)NC(=O)N(c2ccc([N+](=O)[O-])c(C(F)(F)F)c2)C1=O`: the concentration at half-maximal activity (AC50) is 81.8 µM (active).

On to `CCCCOC(=O)c1ccc(O)cc1`, for which the molecule was called inactive.

Take `CC/C(=C(/CC)c1ccc(O)cc1)c1ccc(O)cc1`: the result was inactive.

On to `NCc1cccc(C2CCN(C(=O)c3ccc(C#Cc4ccccc4F)o3)CC2)c1`, for which the call was inactive.

As to `CCCCCCCCN(C)CCCCCCCC`, the call was inactive.

Consider `O=C(O)Cn1c(=O)n(Cc2ccc(Br)cc2F)c(=O)c2ccc(Cl)cc21`, for which the molecule was classed as inactive.

`CCCCCCCCOc1ccc(C(=O)c2ccccc2)c(O)c1`: the result was inactive.

In the case of `CC(=O)N1CCN(c2ccc(OC[C@H]3CO[C@](Cn4ccnc4)(c4ccc(Cl)cc4Cl)O3)cc2)CC1`, the AC50 was 15.4 µM (active).

As to `c1ccc2n[nH]nc2c1`, the molecule was called inactive.

With `O=CCCCC=O`, the call was inactive.

`CN(C)c1ccc(C(=C2C=CC(=[N+](C)C)C=C2)c2ccc(N(C)C)cc2)cc1`: the half-maximal activity concentration (AC50) was 12 µM (active).

As to `CN(C)C(=O)C1(N2CCCCC2)CCN(CC[C@@]2(c3ccc(Cl)c(Cl)c3)CN(C(=O)c3ccccc3)CCO2)CC1`, the AC50 was 21.4 µM (active).

With `CCCCCCCCCCCC[N+](C)(C)C`, the AC50 was 75.8 µM (active).

`Cc1cc2c(cc1C(F)(F)F)N(C(=O)Nc1ccc(Oc3cccnc3C)nc1)CC2`: the molecule was classed as inactive.

Read-out in another test: matrix metalloproteinase-3 (MMP3), MMP3 (gene 4314)
In words: LTEA_HepaRG_MMP3: Life Technologies and Expression Analysis (LTEA) Assay for matrix metalloproteinase-3 (MMP3) using HepaRG (AID 2283519). Conditions: mRNA level, 48 h; actives raise or lower the signal. Summed up: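 Fluidigm-based TaqMan qRT-PCR, normalized to ACTB, GAPDH and POLR2A and fitted bidirectionally versus 0.5% DMSO, measured transcript levels. Treatment: duplicate 48 h exposures of HepaRG cells, ~100,000/well, to eight half-log concentrations topping at 100 uM.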
With `CCCCCc1ccc(N)cc1`, the molecule was called inactive.

Regarding `CC(O)CC(C)(C)O` (stereo unspecified), the molecule was classed as inactive.

As for `O=C1CCC(C2CCCCC2)CC1`, the molecule was called inactive.

`CC[C@@H]1C[C@H](N(Cc2cc(C(F)(F)F)cc(C(F)(F)F)c2)C(C)=O)c2cc(C(F)(F)F)ccc2N1C(=O)OC(C)C`: the result was inactive.

On to `O=c1ccc2ccccc2o1`, for which the molecule was called inactive.

`CC(C)(c1cc(Br)c(O)c(Br)c1)c1cc(Br)c(O)c(Br)c1`: the result was inactive.

Consider `CO[C@H]1/C=C/O[C@@]2(C)Oc3c(C)c(O)c4c(O)c(c(/C=N/N5CCN(C)CC5)c(O)c4c3C2=O)NC(=O)/C(C)=C\C=C\[C@H](C)[C@H](O)[C@@H](C)[C@@H](O)[C@@H](C)[C@H](OC(C)=O)[C@@H]1C`, for which the molecule was classed as inactive.

As to `O=C=NCCCCCCN=C=O`, the molecule was classed as inactive.

Turning to `O=C(Nc1ccc(Cl)cc1)Nc1ccc(Cl)c(Cl)c1`, the AC50 was 28.1 µM (active).

Consider `Cc1c2ccccc2c(C)c2c1ccc1ccccc12`, for which the half-maximal activity concentration (AC50) is 11.8 µM (active).

Take `Cc1ncc(CO)c(CO)c1O`: the call was inactive.

For the molecule `COc1cccc([C@H](O)C2CCN(CCc3ccc(F)cc3)CC2)c1OC`, the outcome was inactive.

Take `CCN(Cc1cccnc1)C(=O)c1cccc(Cl)c1[C@]1(C)C(=O)N(Cc2ccc(OC)cc2OC)c2ccc(Cl)cc21`: the molecule was classed as inactive.

Regarding `Cc1oc2c(NC(=O)c3c(Cl)cccc3Cl)cccc2c1C(C)(C)O`, the molecule was classed as inactive.

As to `Cc1cccc2ccccc12`, the molecule was classed as inactive.

Consider `CC1=CC(=O)/C(=C(/C)O)C(=O)O1`, for which the outcome was inactive.

Consider `Cc1cn([C@H]2C[C@H](N=[N+]=[N-])[C@@H](CO)O2)c(=O)[nH]c1=O`, for which the result was inactive.

On to `c1ccc2ccccc2c1`, for which the result was inactive.

In the case of `O=c1c(-c2ccc(O)cc2)coc2cc(O)cc(O)c12`, the molecule was called inactive.

For `Cc1ccc2oc(CN(Cc3ccccc3)C(=O)Nc3c(F)cc(F)cc3F)c(-c3ccc(Cl)cc3)c2c1`, the outcome was inactive.

Consider `C[C@]12CC[C@@H]3c4ccc(O)cc4CC[C@H]3[C@@H]1CCC2=O`, for which the result was inactive.

`COc1cc(C(=O)NC2CCN(C)CC2)ccc1Nc1ncc2c(n1)N(C1CCCC1)CC(F)(F)C(=O)N2C`: the AC50 was 4.65 µM (active).

For the molecule `CCCCOC(=O)CC(CC(=O)OCCCC)(OC(C)=O)C(=O)OCCCC`, the result was inactive.

For `O=C(O)Cc1cc(I)c(Oc2ccc(O)c(I)c2)c(I)c1`, the outcome was inactive.

With `CC1(C)NC(=O)N(c2ccc([N+](=O)[O-])c(C(F)(F)F)c2)C1=O`, the molecule was classed as inactive.

Take `CCCCOC(=O)c1ccc(O)cc1`: the molecule was called inactive.

On to `CC/C(=C(/CC)c1ccc(O)cc1)c1ccc(O)cc1`, for which the molecule was called inactive.

For `NCc1cccc(C2CCN(C(=O)c3ccc(C#Cc4ccccc4F)o3)CC2)c1`, the result was inactive.

As for `CCCCCCCCN(C)CCCCCCCC`, the result was inactive.

Turning to `O=C(O)Cn1c(=O)n(Cc2ccc(Br)cc2F)c(=O)c2ccc(Cl)cc21`, the call was inactive.

As for `CCCCCCCCOc1ccc(C(=O)c2ccccc2)c(O)c1`, the call was inactive.

Take `CC(=O)N1CCN(c2ccc(OC[C@H]3CO[C@](Cn4ccnc4)(c4ccc(Cl)cc4Cl)O3)cc2)CC1`: the concentration at half-maximal activity (AC50) is 24 µM (active).

For `c1ccc2n[nH]nc2c1`, the molecule was classed as inactive.

As to `O=CCCCC=O`, the molecule was called inactive.

As for `CN(C)c1ccc(C(=C2C=CC(=[N+](C)C)C=C2)c2ccc(N(C)C)cc2)cc1`, the concentration at half-maximal activity (AC50) was 9.34 µM (active).

Turning to `CN(C)C(=O)C1(N2CCCCC2)CCN(CC[C@@]2(c3ccc(Cl)c(Cl)c3)CN(C(=O)c3ccccc3)CCO2)CC1`, the call was inactive.

For `CCCCCCCCCCCC[N+](C)(C)C`, the half-maximal activity concentration (AC50) was 76.4 µM (active).

With `Cc1cc2c(cc1C(F)(F)F)N(C(=O)Nc1ccc(Oc3cccnc3C)nc1)CC2`, the result was inactive.
